From PubChem BioAssay (NCATS)
Several values for one entry are separate records, joined by “and”; a condition that tells them apart may be missing. Identical values can stand only once. Results filed as inconclusive are left out. Activity calls are given as the source filed them. Unless noted, the call rests on the fitted dose curve; in most records, active means well fitted curve in the direction sought with a large enough effect; inconclusive means small, poorly fitted or top-dose-only effect, or another doubt; inactive means no such curve, though single readings can be large; an effect the other way counts as inactive or inconclusive.

Assays:
[1] = qHTS Assay for Lipid Storage Modulators (AID 1519; calls by dose curve; on activity change, negative = inhibition: on the % scale 0 is the no-effect control and ±100 the full control effect); conditions: Drosophila S3 cells, BODIPY lipid droplet/cell ratio, laser cytometry, cells loaded with oleic acid
Summary of the method: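 Cells seeded at 5,000 per well were treated with compounds over a concentration series and loaded with oleic acid (400 uM, as added). Lipid droplet fluorescence (488 nm excitation, 500-530 nm channel) was read by laser-scanning cytometry and normalized to 20 uM Triacsin C.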

[2] = biological target: DNA repair nuclease/redox regulator APEX1 (Homo sapiens) (UniProt P27695); assay: qHTS Validation Assay for Inhibitors of the Human Apurinic/apyrimidinic Endonuclease 1 (APE1) (AID 1705;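 further: TAMRA fluorescence gain over two minutes as APE1 cuts a quenched THF abasic duplex; on the % scale 0 is the no-effect control and ±100 the full control effect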)
Summary of the method: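 Activity read as rising fluorescence (598 nm emission, 525 nm excitation) from incision of a TAMRA/BHQ-2 duplex carrying a THF abasic site (50 nM). Compound and enzyme sat 15 min at RT before substrate start; signal change between first and third 60-s reads.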

[3] = Counterscreen for APE1 Inhibitors: Fluorescent Dye Displacement Validation Assay (AID 1707);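 further: plate controls were ThO with dsDNA and no compound for no effect and ThO without dsDNA for full effect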
Summary of the method: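 Thiazole Orange displacement from dsDNA: 250 nM ThO with 50 nM TAMRA-labelled abasic-site (tetrahydrofuran) duplex in 50 mM Tris-HCl pH7.5, 50mM NaCl, 2 mM MgCl2, 0.01% Tween-20. Loss of endpoint fluorescence (ex 480 nm, em 540 nm) flags DNA binders.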

[4] = biological target: Endonuclease 4 (Escherichia coli (strain K12)) (UniProt P0A6C1); assay: Counterscreen for APE1 Inhibitors: qHTS Validation Assay for Inhibitors of Endonuclease IV (AID 1708); further: on the % scale 0 is the no-effect control and ±100 the full control effect
Summary of the method: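 qHTS concentration-response format; LOPAC1280 tested under APE1-screen conditions. 2 nM enzyme, 15 min compound preincubation at RT, then 50 nM TAMRA/BHQ-2 abasic substrate; kinetic fluorescence read, three reads at 60 s intervals.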

[5] = qHTS for differential inhibitors of proliferation of Plasmodium falciparum line 7G8 (AID 1815);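 further: parasite growth measured after three days of incubation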; further: potency means the concentration at half of the fitted maximal effect;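 on activity change, negative = inhibition: plate controls were vehicle wells for no effect and reference inhibitor wells for full effect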
[6] = qHTS for differential inhibitors of proliferation of Plasmodium falciparum line GB4 (AID 1816); conditions: Potency: Plasmodium falciparum GB4 proliferation inhibition;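 further: parasite growth measured after 72 h incubation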; further: potency means the concentration at half of the fitted maximal effect;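 on activity change, negative = inhibition: 0% = vehicle DMSO and -100% = reference inhibitor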
[7] = qHTS for differential inhibitors of proliferation of Plasmodium falciparum line 3D7 (AID 1876); further: potency means the concentration at half of the fitted maximal effect
[8] = qHTS for differential inhibitors of proliferation of Plasmodium falciparum line D10 (AID 1877);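 further: parasites grown with compound for 72 h before DNA staining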; further: potency means the concentration at half of the fitted maximal effect;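 on activity change, negative = inhibition: plate controls were vehicle wells for no effect and reference inhibitor wells for full effect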
[9] = qHTS for differential inhibitors of proliferation of Plasmodium falciparum line Dd2 (AID 1882); conditions: Potency: Plasmodium falciparum Dd2 proliferation inhibition; further: nearly all actives have a fitted effect of over 65% in size; further: potency means the concentration at half of the fitted maximal effect;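 on activity change, negative = inhibition: plate controls were DMSO vehicle for no effect and 0.29 µM artemisinin for full effect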
Summary of the method: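 Dd2-infected erythrocytes (0.3% parasitemia, 2.5% hematocrit final) incubated with compound 72 h at 37 C, 5% CO2; lysed with saponin/Triton buffer containing SYBR Green I, incubated overnight in the dark, then read by fluorescence (485/535 nm). Normalized to 0.29 uM artemisinin and DMSO.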

[10] = qHTS for differential inhibitors of proliferation of Plasmodium falciparum line HB3 (AID 1886); conditions: Potency: Plasmodium falciparum HB3 proliferation inhibition;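 further: parasites grown with compound for 72 h before SYBR Green readout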; further: potency means the concentration at half of the fitted maximal effect;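 on activity change, negative = inhibition: plate controls were vehicle for no effect and reference inhibitor for full effect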
[11] = Cell Viability - LYMP2-024 (AID 988);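 further: plate controls were DMSO only for no effect and 92 µM tetraoctylammonium bromide for full effect; nearly all actives have a fitted effect of over 60% in size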
Summary of the method: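 Human lymphoblastoid LYMP2-024 cells (2500/well) rested 5 hr, then treated with compound for 24 hr at 37 C in complete medium. Viability was measured as intracellular ATP by CellTiter-Glo luminescence. AC50 values came from Hill-equation fits.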

[12] = Cell Viability - LYMP2-026 (AID 989); further: on the % scale 0 is the no-effect control and ±100 the full control effect; nearly all actives have a fitted effect of over 50% in size
Summary of the method: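 Human lymphoblastoid LYMP2-026 cells, 2500/well, exposed to compound 24 h at 37 C in complete medium. Viability as intracellular ATP by CellTiter-Glo luminescence; AC50 from Hill fits of qHTS concentration-response.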

[13] = biological target: Alpha-galactosidase A (Homo sapiens) (UniProt P06280); assay: Counterscreen for Glucocerebrosidase Inhibitors: qHTS Assay for Human alpha-Galactosidase at pH 4.5 (AID 992); further: 0% is about no effect
Summary of the method: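 Enzyme at 2 nM final was combined with compound (0.7 nM to 77 uM) and 80 uM 4-methylumbelliferyl alpha-D-galactopyranoside in 50 mM citric acid, 0.005% Tween-20, pH 4.5. After 20 min at room temperature, fluorescence was read (Ex 365/Em 440 nm); AC50 came from Hill fits.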

[14] = Cell Viability - LYMP1-002 - Assay at 24 hr (AID 993); further: on the % scale 0 is the no-effect control and ±100 the full control effect
Summary of the method: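 Human lymphoblastoid LYMP1-002 cells (2500/well) treated 24 h at 37 °C; viability as intracellular ATP by CellTiter-Glo luminescence. Tetraoctylammonium bromide as positive control; AC50 from Hill-equation fits of qHTS concentration-response.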

[15] = qHTS for differential inhibitors of proliferation of Plasmodium falciparum line W2 (AID 1883); conditions: Potency: Plasmodium falciparum W2 proliferation inhibition;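 further: parasites grown with compound for 72 h before lysis and staining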; further: potency means the concentration at half of the fitted maximal effect;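 on activity change, negative = inhibition: 0% = vehicle wells and -100% = control inhibitor wells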
[16] = biological target: alpha-glucosidase (Oryza sativa, rice) (UniProt Q653V4); assay: Counterscreen for Glucocerebrosidase Inhibitors: qHTS Assay for Rice alpha-Glucosidase at pH 5.0 (AID 997);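 further: 0% = full activity with enzyme and -100% = basal without enzyme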
Summary of the method: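 Rice alpha-glucosidase (4 nM final) with 400 uM 4-methylumbelliferyl-alpha-D-glucopyranoside in citrate buffer pH 5.0, 20 min at room temperature, stopped at pH 10; fluorescence 365/440 nm, compounds 0.7 nM–77 uM, AC50 from Hill fits.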

[17] = Validation of Assay for Modulators of Lamin A Splicing (AID 1459; active means well fitted curve in the direction sought with a large enough effect in the signal ratio; the % refers to the signal ratio;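 further: cells exposed to compound for two days before reading; 0% is about no effect; ratio rise marks activators and ratio drop marks inhibitors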)
Summary of the method: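 Splicing correction read as GFP (500-530 nm) over DsRed2 (575-640 nm) object intensity after 48 h compound exposure of reporter HeLa S3 clones (600 cells/well, 2% FBS medium); ancitabine and cycloheximide titrations, 0.5% DMSO as vehicle.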

[18] = qHTS Assay for Modulators of Human Peripheral Myelin Protein 22 (PMP22) Expression/Activity (AID 1967; active means well fitted curve in the direction sought with a large enough effect in the signal ratio; the % refers to the signal ratio;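 further: 0% = untreated cells and 100% end not stated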)
Summary of the method: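 Readout is the corrected green/red luminescence ratio after 24 h compound exposure, normalised to untreated cells (0%). Engineered MSC80 mouse Schwann cells express green luciferase from the mouse Pmp22 promoter and red luciferase from EF-alpha as internal control.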

[19] = Cell Viability - LYMP2-022 (AID 987);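 further: 0% = DMSO alone and full effect = tetraoctylammonium bromide at 92 µM; nearly all actives have a fitted effect of over 55% in size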
Summary of the method: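 LYMP2-022 lymphoblastoid cells (2500/well, complete medium) were treated with compounds for 24 hours at 37 C; intracellular ATP was then read by CellTiter-Glo luminescence after 30 min at room temperature. AC50 values were derived from Hill-equation fits.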

[20] = Cell Viability - LYMP1-002 - Assay at 40 hr (AID 994);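 further: 0% = DMSO only and full inhibition = 92 µM tetraoctylammonium bromide; nearly all actives have a fitted effect of over 60% in size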
Summary of the method: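 LYMP1-002 human lymphoblastoid cells (2500/well, complete medium) were treated with compounds for 40 hr at 37 C. Intracellular ATP was measured by CellTiter-Glo luminescence, and AC50 values came from Hill-equation fits of concentration-response data; tetraoctylammonium bromide was the positive control.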

[21] = measured here: cell count channel max response
[22] = measured here: lipid channel max response

Chain of DNA repair nuclease/redox regulator APEX1 (Homo sapiens) (P27695 whole entry, looked up): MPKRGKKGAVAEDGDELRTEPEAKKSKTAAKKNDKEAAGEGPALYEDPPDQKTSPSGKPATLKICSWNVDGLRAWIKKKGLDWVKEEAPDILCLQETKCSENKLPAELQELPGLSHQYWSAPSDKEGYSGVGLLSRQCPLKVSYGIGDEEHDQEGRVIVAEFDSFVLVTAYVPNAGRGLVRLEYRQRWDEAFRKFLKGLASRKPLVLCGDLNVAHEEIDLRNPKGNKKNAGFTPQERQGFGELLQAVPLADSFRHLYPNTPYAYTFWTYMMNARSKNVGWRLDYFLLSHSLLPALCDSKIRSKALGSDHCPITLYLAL
Chain of Alpha-galactosidase A (Homo sapiens) (P06280 whole entry, looked up): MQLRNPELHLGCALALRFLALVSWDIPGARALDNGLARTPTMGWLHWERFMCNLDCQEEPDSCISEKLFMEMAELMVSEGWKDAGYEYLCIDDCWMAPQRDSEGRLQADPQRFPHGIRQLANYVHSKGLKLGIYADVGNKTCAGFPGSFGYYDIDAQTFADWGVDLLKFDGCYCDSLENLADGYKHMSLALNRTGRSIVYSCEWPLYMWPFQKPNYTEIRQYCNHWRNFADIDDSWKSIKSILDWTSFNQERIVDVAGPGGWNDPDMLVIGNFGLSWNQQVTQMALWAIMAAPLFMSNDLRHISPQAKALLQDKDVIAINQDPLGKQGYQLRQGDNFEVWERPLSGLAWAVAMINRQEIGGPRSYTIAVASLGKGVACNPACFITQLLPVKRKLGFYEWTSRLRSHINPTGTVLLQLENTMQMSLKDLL

CCN1CCC[C@H]1CNC(=O)c1c(O)c(Cl)cc(Cl)c1OC
12.1% and 6.79%: max response [1, 21]
inactive: activity change, negative = inhibition ([1]; at 57.5 µM (top of the series)) 1.67% and 3.44% | Potency [2] | outcome [3] | Potency [4] | Potency [5] | Potency [6] | Potency [7] | Potency [8] | Potency [9] | Potency [10]
12.8% and 10.2%: max response [1, 22]

Nc1nc(N)c2nc(-c3ccccc3)c(N)nc2n1
-2.65% and -13.5%: max response [1, 22]
active: Potency [6] 0.891 µM | Potency [7] 2 µM | Potency [8] 2.51 µM | Potency [15] 15.8 µM | Potency [10] 12.6 µM
inactive: Potency [11] | outcome [12] | outcome [13] | outcome [14] | activity change, negative = inhibition ([1]; at 25.7 µM (top of the series)) -0.107% | activity change, negative = inhibition ([1]; at 57.5 µM (top of the series)) -0.933% | outcome [3] | Potency [9]
-4.41% and -12.1%: max response [1, 21]

CCCOc1ccccc1-c1nc2n[nH]nc2c(=O)[nH]1
inactive: outcome [13] | outcome [16] | activity change, negative = inhibition ([1]; at 25.7 µM (top of the series)) -0.67% | activity change, negative = inhibition ([1]; at 57.5 µM (top of the series)) 9.88% and -1.66% | Potency [2] | outcome [3] | Potency [8] | Potency [9] | Potency [10]
4.38% and 27.6% and 39.3%: max response [1, 21]
5.08% and 45.2% and 35.5%: max response [1, 22]

c1ccc2c(c1)CCCC2C1=NCCN1 (stereo not given)
inactive: outcome [17] | outcome [3] | Potency [4] | Potency [5] | Potency [7] | Potency [8] | Potency [9] | Potency [10] | outcome [18]

CCn1ccnc1CC1COc2ccccc2O1 (stereo not given)
active: Potency [15] 10 µM
56.5%: max response [1, 21]
60.7%: max response [1, 22]
inactive: activity change, negative = inhibition ([1]; at 57.5 µM (top of the series)) 1.49% | Potency [2] | outcome [3] | Potency [4] | Potency [7] | Potency [8] | Potency [9]

NC(=O)N1c2ccccc2C=Cc2ccccc21
inactive: Potency [19] | Potency [11] | outcome [12] | outcome [13] | outcome [14] | Potency [20] | outcome [16] | activity change, negative = inhibition ([1]; at 25.7 µM (top of the series)) -0.889% | Potency [2] | outcome [3] | Potency [4] | Potency [5] | Potency [6] | Potency [7] | Potency [8] | Potency [9] | Potency [10]
-5.44%: max response [1, 22]
-0.817%: max response [1, 21]

CC1=NS(=O)(=O)c2cc(Cl)ccc2N1
8.52% and 9.84%: max response [1, 21]
inactive: outcome [13] | outcome [16] | activity change, negative = inhibition ([1]; at 25.7 µM (top of the series)) 4.02% | activity change, negative = inhibition ([1]; at 57.5 µM (top of the series)) 14.6% | Potency [2] | outcome [3] | Potency [4] | Potency [5] | Potency [6] | Potency [7] | Potency [8] | Potency [9] | Potency [15] | Potency [10]
14.7% and 27.6%: max response [1, 22]

COC(=O)C1=C(C)NC(C)=C(C(=O)OCCN(C)Cc2ccccc2)C1c1cccc([N+](=O)[O-])c1 (stereo not given)
inactive: activity change, negative = inhibition ([1]; at 57.5 µM (top of the series)) 2.25% | Potency [2] | outcome [3]
-7.38%: max response [1, 22]
-9.5%: max response [1, 21]

CCCCCCCC/C=C\CCCCCCCC(=O)NCc1ccc(O)c(OC)c1
15.7%: max response [1, 21]
inactive: activity change, negative = inhibition ([1]; at 57.5 µM (top of the series)) -24.2%
-12.6%: max response [1, 22]

CN(C)CCCN1c2ccccc2Sc2ccc(C(F)(F)F)cc21
inactive: outcome [13] | outcome [16] | activity change, negative = inhibition ([1]; at 25.7 µM (top of the series)) -1.52% | activity change, negative = inhibition ([1]; at 57.5 µM (top of the series)) 3.48% | Potency [2] | outcome [3] | Potency [4]
-5.7% and 9.08%: max response [1, 21]
active: Potency [5] 8.91 µM | Potency [6] 11.2 µM | Potency [8] 11.2 µM | Potency [9] 11.2 µM | Potency [15] 7.08 µM | Potency [10] 10 µM
-9.54% and 14.3%: max response [1, 22]

CCO/C([O-])=N/c1c[n+](N2CCOCC2)no1
-4.32% and 6.3% and -2.43%: max response [1, 22]
-1.78% and -5.37% and -2.1%: max response [1, 21]
inactive: outcome [13] | outcome [16] | activity change, negative = inhibition ([1]; at 25.7 µM (top of the series)) -2.6% | activity change, negative = inhibition ([1]; at 57.5 µM (top of the series)) 9.19% and 0.351% | Potency [2] | Potency [5] | Potency [6] | Potency [7] | Potency [8] | Potency [9] | Potency [15] | Potency [10]

CCn1cc(C(=O)O)c(=O)c2cc3c(cc21)OCO3
inactive: outcome [13] | outcome [16] | activity change, negative = inhibition ([1]; at 25.7 µM (top of the series)) -1.05% | activity change, negative = inhibition ([1]; at 57.5 µM (top of the series)) 2.77% | outcome [3] | Potency [4] | Potency [8] | Potency [9]
10.4% and 75.7%: max response [1, 22]
12% and 70.6%: max response [1, 21]

O=C(O)CP(=O)(O)O
inactive: outcome [13] | outcome [16] | outcome [17] | outcome [3] | Potency [5] | Potency [8] | Potency [9] | Potency [10] | outcome [18]

CC(=O)Nc1nnc(S(N)(=O)=O)s1
5.21% and 17%: max response [1, 22]
6.43% and 19.5%: max response [1, 21]
inactive: outcome [13] | outcome [16] | activity change, negative = inhibition ([1]; at 25.7 µM (top of the series)) -1.69% | activity change, negative = inhibition ([1]; at 57.5 µM (top of the series)) -0.868% | Potency [2] | outcome [3] | Potency [4] | Potency [5] | Potency [6] | Potency [7] | Potency [8] | Potency [9] | Potency [15] | Potency [10]

CCN(Cc1ccncc1)C(=O)C(CO)c1ccccc1 (stereo not given)
inactive: outcome [17] | outcome [3] | Potency [5] | Potency [6] | Potency [7] | Potency [8] | Potency [9] | Potency [15] | Potency [10] | outcome [18]

CC(C)NNC(=O)c1ccncc1
4.18% and 16.8% and -20.6%: max response [1, 21]
inactive: outcome [13] | outcome [16] | activity change, negative = inhibition ([1]; at 25.7 µM (top of the series)) -0.171% | activity change, negative = inhibition ([1]; at 57.5 µM (top of the series)) 6.45% and -0.103% | Potency [2] | outcome [3] | Potency [4] | Potency [5] | Potency [6] | Potency [7] | Potency [8] | Potency [9] | Potency [15] | Potency [10]
1.65% and 27.2% and -21.8%: max response [1, 22]
